# Reference: PubChem BioAssay (EPA / NIEHS)
# Values joined by “and” are separate entries in the source; they are usually repeats but may differ in a detail not shown here. Equal entries are not always repeated. Results filed as inconclusive are left out. The source holds several records for some structures; these can differ, active in one and inactive in another. Active and inactive are the calls of the source. The calls were made as follows, unless noted: active = hit-call score of the fitted dose curve at least 0.9, where 1 is the maximum; inactive = score below 0.9.
# Key:
# [1] = ATG_TAL_CIS: Attagene CIS-FACTORIAL HepG2 Assay for human TAL Basal Promoter (AID 2282966); conditions: HepG2 Attagene cis-factorial TAL promoter reporter; actives raise or lower the signal;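 also: background control endpoint measuring basal TAL promoter reporter mRNA not a specific factor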
# Outline: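 Steps: transfect HepG2 with multiple reporter transcription units; dose 24 h; isolate RNA, reverse-transcribe, PCR-amplify, label with 6-FAM, digest with HpaI; resolve by capillary electrophoresis. Bidirectional fitting against DMSO baseline.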
# [2] = ATG_TGFb_CIS: Attagene CIS-FACTORIAL HepG2 Assay for human Transforming Growth Factor (TGF) (AID 2282967); conditions: HepG2 Attagene CIS TGFb reporter, mRNA transcription; actives raise or lower the signal
# Outline: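 Endogenous TGFB1-linked transcription factor activity read as reporter mRNA via RT-PCR and capillary electrophoresis, 24 h after dosing transiently transfected HepG2 cells. Gain or loss of signal fitted relative to DMSO.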
# [3] = ATG_VDRE_CIS: Attagene CIS-FACTORIAL HepG2 Assay for human Vitamin D Receptor Element (VDRE) (AID 2282968); conditions: HepG2 VDRE cis-reporter transcription, actives raise or lower the signal
# Outline: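 Reporter mRNA induction, quantified by capillary electrophoresis of fluorescently labelled RT-PCR products, was read 24 h after dosing HepG2 cells carrying transiently transfected cis-regulated reporter units; gain or loss relative to DMSO.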
# [4] = biological target: Steroid hormone receptor ERR1 (Homo sapiens) (UniProt P11474); test: ATG_ERRa_TRANS: Attagene TRANS-FACTORIAL HepG2 Assay for human Estrogen-Related Receptor alpha (ERRa) (AID 2282971; active = hit-call score of the fitted dose curve at least 0.9, where 1 is the maximum); conditions: HepG2 Attagene TRANS reporter, ERRa transactivation
# Outline: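 Signal gain relative to DMSO for an ERRa-Gal4 chimeric receptor, read as reporter mRNA by RT-PCR/capillary electrophoresis. Human HepG2 liver cells, transient multiplex reporter transfection, 24 h chemical exposure.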
# [5] = biological target: X-box-binding protein 1 (Homo sapiens) (UniProt P17861); test: ATG_Xbp1_CIS: Attagene CIS-FACTORIAL HepG2 Assay for human X-box Binding Protein 1 (XBP1) (AID 2282972); conditions: HepG2 XBP1 cis-element reporter, Attagene multiplex; actives raise or lower the signal
# Sequence of X-box-binding protein 1 (Homo sapiens) (P17861 whole entry, looked up): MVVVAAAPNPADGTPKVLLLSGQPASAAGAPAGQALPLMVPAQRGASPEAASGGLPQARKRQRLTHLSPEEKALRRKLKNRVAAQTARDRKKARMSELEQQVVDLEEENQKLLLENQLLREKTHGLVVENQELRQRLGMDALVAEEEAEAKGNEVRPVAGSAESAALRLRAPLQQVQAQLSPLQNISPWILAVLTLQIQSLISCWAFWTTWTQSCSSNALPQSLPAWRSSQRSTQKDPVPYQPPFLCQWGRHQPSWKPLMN
# Outline: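 HepG2 cells transiently transfected with cis-regulated multiple reporter transcription units; endogenous transcription factor activity measured 24 hours after chemical dosing. Reporter mRNA quantified by RT-PCR, 6-FAM primer extension, HpaI digestion and capillary electrophoresis; bidirectional fitting versus DMSO.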
# [6] = ATG_M_19_TRANS: Attagene TRANS-FACTORIAL HepG2 Assay for M19 Transcription Factor (Internal Marker) (AID 2282974; active = hit-call score of the fitted dose curve at least 0.9, where 1 is the maximum); conditions: HepG2 Attagene TRANS-FACTORIAL M19 internal marker reporter
# Outline: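 Multiplexed TRANS format: HepG2 liver cells bearing transient GAL4-UAS reporter units, chemical treatment 24 h, reporter transcripts quantified by RT-PCR plus capillary electrophoresis. DMSO defines baseline.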
# [7] = ATG_GAL4_TRANS: Attagene TRANS-FACTORIAL HepG2 Assay for GAL4 (Internal Marker) (AID 2282976; active = hit-call score of the fitted dose curve at least 0.9, where 1 is the maximum); conditions: HepG2 Attagene TRANS GAL4 internal marker reporter
# Outline: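 Liver HepG2 line bearing multiplexed GAL4-UAS reporter constructs; 24 h chemical treatment. Transcripts were quantified as fluorescent fragments on capillary electrophoresis after RT-PCR and HpaI cut, with activity fitted upward from DMSO.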
# [8] = biological target: Estrogen-related receptor gamma (Homo sapiens) (UniProt P62508); test: ATG_ERRg_TRANS: Attagene TRANS-FACTORIAL HepG2 Assay for human Estrogen-Related Receptor gamma (ERRg) (AID 2282977; active = hit-call score of the fitted dose curve at least 0.9, where 1 is the maximum;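 also: hits increase reporter signal over DMSO so potencies reflect activators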); conditions: HepG2 Attagene TRANS reporter, ERRg transactivation
# Outline: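 Transfect HepG2 with multiple GAL4-UAS reporter transcription units; dose chemicals 24 h; isolate RNA, reverse-transcribe with oligo(dT), PCR-amplify, label with 6-FAM, digest with HpaI; size fragments by capillary electrophoresis. DMSO serves as negative control.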
# [9] = biological target: Glucocorticoid receptor (Homo sapiens) (UniProt P04150); test: ATG_GR_TRANS: Attagene TRANS-FACTORIAL HepG2 Assay for human Glucocorticoid Receptor (GR) (AID 2282978; active = hit-call score of the fitted dose curve at least 0.9, where 1 is the maximum;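 also: activators score as hits since higher reporter transcript over DMSO is fitted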); conditions: HepG2 Attagene TRANS GR reporter, mRNA transcription
# Sequence of Glucocorticoid receptor (Homo sapiens) (P04150 whole entry, looked up, the tested form may be a part): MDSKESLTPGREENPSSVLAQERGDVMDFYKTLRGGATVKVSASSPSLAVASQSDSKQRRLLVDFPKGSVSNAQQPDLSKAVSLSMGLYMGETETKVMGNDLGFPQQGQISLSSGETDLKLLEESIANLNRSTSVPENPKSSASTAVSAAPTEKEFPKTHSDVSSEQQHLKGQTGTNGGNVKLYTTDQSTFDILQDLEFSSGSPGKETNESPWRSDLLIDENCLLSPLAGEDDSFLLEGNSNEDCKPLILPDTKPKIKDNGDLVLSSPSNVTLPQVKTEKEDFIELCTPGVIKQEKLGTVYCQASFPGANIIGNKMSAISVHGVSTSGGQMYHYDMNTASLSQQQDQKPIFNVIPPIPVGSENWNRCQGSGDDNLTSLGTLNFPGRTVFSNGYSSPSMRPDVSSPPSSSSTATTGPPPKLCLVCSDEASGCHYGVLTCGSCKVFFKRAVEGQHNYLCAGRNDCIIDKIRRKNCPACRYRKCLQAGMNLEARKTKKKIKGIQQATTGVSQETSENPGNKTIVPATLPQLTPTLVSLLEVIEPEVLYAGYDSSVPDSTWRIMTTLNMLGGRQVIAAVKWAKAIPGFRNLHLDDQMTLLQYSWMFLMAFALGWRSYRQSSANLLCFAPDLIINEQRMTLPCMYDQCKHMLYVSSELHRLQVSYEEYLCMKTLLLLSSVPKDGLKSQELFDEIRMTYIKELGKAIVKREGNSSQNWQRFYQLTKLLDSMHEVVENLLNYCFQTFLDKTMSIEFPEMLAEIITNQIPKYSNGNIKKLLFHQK
# Outline: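 Transiently transfected HepG2 cells express chimeric NR-GAL4 proteins acting on GAL4-UAS reporter units. Compounds are applied for 24 h. mRNA induction over DMSO is measured by capillary electrophoresis.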
# [10] = biological target: Oxysterols receptor LXR-alpha (Homo sapiens) (UniProt Q13133); test: ATG_LXRa_TRANS: Attagene TRANS-FACTORIAL HepG2 Assay for human Liver X Receptor alpha (LXRa) (AID 2282980; active = hit-call score of the fitted dose curve at least 0.9, where 1 is the maximum); conditions: HepG2 Attagene TRANS reporter, LXRa transactivation
# Sequence of Oxysterols receptor LXR-alpha (Homo sapiens) (Q13133 whole entry, looked up, the tested form may be a part): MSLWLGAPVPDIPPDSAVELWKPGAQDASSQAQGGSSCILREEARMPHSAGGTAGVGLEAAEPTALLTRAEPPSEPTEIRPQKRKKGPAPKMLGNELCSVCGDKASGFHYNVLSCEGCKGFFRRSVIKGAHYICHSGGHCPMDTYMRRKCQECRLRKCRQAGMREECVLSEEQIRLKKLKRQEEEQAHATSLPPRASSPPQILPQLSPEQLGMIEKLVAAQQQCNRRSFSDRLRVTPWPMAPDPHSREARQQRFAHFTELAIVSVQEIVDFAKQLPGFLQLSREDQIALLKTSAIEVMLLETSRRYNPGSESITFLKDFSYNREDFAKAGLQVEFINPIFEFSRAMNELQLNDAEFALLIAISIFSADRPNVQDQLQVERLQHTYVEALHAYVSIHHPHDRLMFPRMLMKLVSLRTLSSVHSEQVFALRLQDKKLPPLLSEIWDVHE
# Outline: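 In this multiplexed TRANS system, compounds act on HepG2 cells carrying GAL4-UAS reporter units and a receptor-GAL4 fusion for 24 h. Induced reporter RNA is amplified, fluorescently labelled and sized by capillary electrophoresis, with DMSO as baseline.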
# [11] = biological target: Oxysterols receptor LXR-beta (Homo sapiens) (UniProt P55055); test: ATG_LXRb_TRANS: Attagene TRANS-FACTORIAL HepG2 Assay for human Liver X Receptor beta (LXRb) (AID 2282981; active = hit-call score of the fitted dose curve at least 0.9, where 1 is the maximum); conditions: HepG2 Attagene TRANS GAL4-LXRb reporter, mRNA
# Sequence of Oxysterols receptor LXR-beta (Homo sapiens) (P55055 whole entry, looked up, the tested form may be a part): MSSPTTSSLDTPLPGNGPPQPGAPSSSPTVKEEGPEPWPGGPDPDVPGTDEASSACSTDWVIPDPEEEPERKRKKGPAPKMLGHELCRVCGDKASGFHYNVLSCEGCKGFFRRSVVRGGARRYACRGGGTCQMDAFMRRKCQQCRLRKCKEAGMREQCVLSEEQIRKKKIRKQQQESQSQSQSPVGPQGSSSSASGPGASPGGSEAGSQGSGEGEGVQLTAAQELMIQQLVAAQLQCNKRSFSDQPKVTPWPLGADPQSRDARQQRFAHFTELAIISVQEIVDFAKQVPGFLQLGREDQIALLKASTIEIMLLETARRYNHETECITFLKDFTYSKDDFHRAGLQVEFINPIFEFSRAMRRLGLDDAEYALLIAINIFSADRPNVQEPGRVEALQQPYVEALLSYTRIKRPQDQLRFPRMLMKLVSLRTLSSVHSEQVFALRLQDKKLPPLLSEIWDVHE
# Outline: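 Transient transfection HepG2 (multiplexed RTUs, GAL4-UAS); NR-Gal4 chimera; 24 h exposure; RNA → RT-PCR → 6-FAM primer extension → HpaI → CE; increase vs DMSO.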
# [12] = biological target: Hepatocyte nuclear factor 4-alpha (Homo sapiens) (UniProt P41235); test: ATG_HNF4a_TRANS: Attagene TRANS-FACTORIAL HepG2 Assay for human Hepatocyte Nuclear Factor 4 alpha (HNF4a) (AID 2282982; active = hit-call score of the fitted dose curve at least 0.9, where 1 is the maximum); conditions: HepG2 HNF4a transactivation reporter, mRNA readout
# Sequence of Hepatocyte nuclear factor 4-alpha (Homo sapiens) (P41235 whole entry, looked up, the tested form may be a part): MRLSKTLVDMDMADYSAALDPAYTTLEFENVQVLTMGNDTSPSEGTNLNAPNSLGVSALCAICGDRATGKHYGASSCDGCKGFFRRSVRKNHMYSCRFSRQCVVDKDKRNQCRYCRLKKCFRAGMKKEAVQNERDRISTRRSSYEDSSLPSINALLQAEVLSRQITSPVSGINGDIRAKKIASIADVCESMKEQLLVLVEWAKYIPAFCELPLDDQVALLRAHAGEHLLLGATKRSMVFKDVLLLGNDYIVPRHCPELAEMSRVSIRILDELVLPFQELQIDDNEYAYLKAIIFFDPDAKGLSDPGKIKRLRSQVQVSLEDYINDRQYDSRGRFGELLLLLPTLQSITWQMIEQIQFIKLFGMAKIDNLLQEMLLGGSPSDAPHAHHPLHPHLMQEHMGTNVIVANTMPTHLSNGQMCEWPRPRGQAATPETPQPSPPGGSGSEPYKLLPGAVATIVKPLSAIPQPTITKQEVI
# Outline: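 Readout is fluorescent reporter-transcript fragments resolved by capillary electrophoresis after RT-PCR from HepG2 cells dosed for 24 h. Cells carried transfected GAL4-UAS reporter constructs measuring exogenous NR-GAL4 chimera activity; DMSO served as baseline.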
# [13] = ATG_M_06_TRANS: Attagene TRANS-FACTORIAL HepG2 Assay for M06 Transcription Factor (Internal Marker) (AID 2282983; active = hit-call score of the fitted dose curve at least 0.9, where 1 is the maximum;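 also: reporter transcript level by RT-PCR then capillary electrophoresis fluorescence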); conditions: HepG2 Attagene TRANS M06 internal marker reporter
# Outline: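 Internal-marker background readout from a multiplexed TRANS reporter system in HepG2; 24 h dosing; mRNA induction quantified by RT-PCR plus capillary electrophoresis fluorescence; DMSO as negative control and baseline.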
# [14] = ATG_M_32_TRANS: Attagene TRANS-FACTORIAL HepG2 Assay for M32 Transcription Factor (Internal Marker) (AID 2282984; active = hit-call score of the fitted dose curve at least 0.9, where 1 is the maximum;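 also: transcript level of a background control reporter unit measured by RT-PCR and capillary electrophoresis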); conditions: HepG2 Attagene TRANS M32 internal marker reporter
# Outline: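 Measures reporter mRNA induction in human HepG2 liver cells after 24 h chemical treatment. Transcripts from transiently transfected GAL4-UAS reporter units are amplified, fluorescently labelled and sized by capillary electrophoresis; gain of signal relative to DMSO.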
# [15] = biological target: Nuclear receptor subfamily 4 group A member 2 (Homo sapiens) (UniProt P43354); test: ATG_NURR1_TRANS: Attagene TRANS-FACTORIAL HepG2 Assay for human Nuclear Receptor Related Protein 1 (NURR1) (AID 2282985; active = hit-call score of the fitted dose curve at least 0.9, where 1 is the maximum); conditions: HepG2 Attagene TRANS reporter, mRNA readout
# Sequence of Nuclear receptor subfamily 4 group A member 2 (Homo sapiens) (P43354 whole entry, looked up, the tested form may be a part): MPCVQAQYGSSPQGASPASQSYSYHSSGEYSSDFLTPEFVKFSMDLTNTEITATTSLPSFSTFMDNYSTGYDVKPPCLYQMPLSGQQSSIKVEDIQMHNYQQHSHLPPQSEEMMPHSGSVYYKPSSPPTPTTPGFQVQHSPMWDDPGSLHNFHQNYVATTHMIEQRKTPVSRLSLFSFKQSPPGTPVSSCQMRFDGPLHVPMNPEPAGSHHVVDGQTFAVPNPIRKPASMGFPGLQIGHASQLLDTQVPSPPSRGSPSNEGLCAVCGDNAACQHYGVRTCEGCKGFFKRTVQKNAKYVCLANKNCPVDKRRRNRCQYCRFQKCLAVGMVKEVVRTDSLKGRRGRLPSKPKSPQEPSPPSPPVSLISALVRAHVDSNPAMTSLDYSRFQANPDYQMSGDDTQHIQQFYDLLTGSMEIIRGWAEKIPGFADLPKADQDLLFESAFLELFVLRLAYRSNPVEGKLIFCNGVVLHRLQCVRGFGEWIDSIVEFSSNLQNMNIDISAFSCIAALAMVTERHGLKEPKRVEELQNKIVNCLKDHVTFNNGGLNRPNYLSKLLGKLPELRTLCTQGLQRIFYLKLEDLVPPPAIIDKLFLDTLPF
# Outline: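 Transient transfection of HepG2, human liver cells, with multiple GAL4-UAS reporter transcription units. Cells dosed 24 h, RNA isolated, reverse-transcribed, PCR-amplified, FAM-labelled, HpaI-digested, sized by capillary electrophoresis. DMSO served as negative control.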
# [16] = biological target: Transcriptional activator Myb (Homo sapiens) (UniProt P10242); test: ATG_Myb_CIS: Attagene CIS-FACTORIAL HepG2 Assay for human Myeloblastosis (Myb) Proto-Oncogene Transcription Factor (AID 2282986); conditions: HepG2 Attagene CIS-FACTORIAL Myb reporter transcription; actives raise or lower the signal
# Sequence of Transcriptional activator Myb (Homo sapiens) (P10242 whole entry, looked up): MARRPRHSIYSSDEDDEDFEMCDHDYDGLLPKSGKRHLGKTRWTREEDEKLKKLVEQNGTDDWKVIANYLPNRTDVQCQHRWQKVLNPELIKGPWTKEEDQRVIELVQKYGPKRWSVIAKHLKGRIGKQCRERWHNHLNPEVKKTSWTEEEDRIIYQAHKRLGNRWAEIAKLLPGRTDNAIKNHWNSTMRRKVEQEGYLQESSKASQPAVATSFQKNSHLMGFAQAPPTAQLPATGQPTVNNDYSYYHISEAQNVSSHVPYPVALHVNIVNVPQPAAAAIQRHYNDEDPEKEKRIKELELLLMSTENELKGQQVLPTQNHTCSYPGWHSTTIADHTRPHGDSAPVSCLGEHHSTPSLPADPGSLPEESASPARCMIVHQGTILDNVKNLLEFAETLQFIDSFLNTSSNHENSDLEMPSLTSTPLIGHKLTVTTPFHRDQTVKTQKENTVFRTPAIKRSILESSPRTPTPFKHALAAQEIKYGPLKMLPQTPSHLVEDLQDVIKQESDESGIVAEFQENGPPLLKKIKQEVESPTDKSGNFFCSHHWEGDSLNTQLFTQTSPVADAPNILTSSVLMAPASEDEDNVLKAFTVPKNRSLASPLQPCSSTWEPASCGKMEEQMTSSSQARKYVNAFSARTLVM
# Outline: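 Using HepG2 liver cells bearing transiently transfected cis-promoter reporter constructs, the assay measures induction or loss of reporter mRNA after 24 hours of dosing. Detection used fluorescently labeled RT-PCR products separated by capillary electrophoresis.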
# [17] = biological target: Nuclear respiratory factor 1 (Homo sapiens) (UniProt Q16656); test: ATG_NRF1_CIS: Attagene CIS-FACTORIAL HepG2 Assay for human Nuclear Respiratory Factor 1 (NRF1) Orphan Gene (AID 2282987); conditions: HepG2 NRF1 cis-element reporter, Attagene multiplex; actives raise or lower the signal
# Sequence of Nuclear respiratory factor 1 (Homo sapiens) (Q16656 whole entry, looked up): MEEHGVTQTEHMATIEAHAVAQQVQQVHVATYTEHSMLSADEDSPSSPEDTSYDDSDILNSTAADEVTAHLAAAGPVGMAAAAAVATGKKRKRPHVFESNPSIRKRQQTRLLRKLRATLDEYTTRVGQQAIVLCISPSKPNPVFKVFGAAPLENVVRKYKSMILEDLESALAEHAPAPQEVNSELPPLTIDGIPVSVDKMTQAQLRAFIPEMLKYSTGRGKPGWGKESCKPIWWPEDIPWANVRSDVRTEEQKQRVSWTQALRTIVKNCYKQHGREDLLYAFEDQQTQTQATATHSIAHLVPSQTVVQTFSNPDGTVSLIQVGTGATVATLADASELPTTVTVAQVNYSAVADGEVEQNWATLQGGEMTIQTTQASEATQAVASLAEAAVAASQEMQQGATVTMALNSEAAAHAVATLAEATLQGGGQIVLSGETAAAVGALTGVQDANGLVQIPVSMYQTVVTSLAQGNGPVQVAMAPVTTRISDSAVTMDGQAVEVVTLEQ
# Outline: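 Reporter mRNA induction or loss in HepG2 cells after 24 h dosing; cis-regulated reporter constructs report endogenous transcription-factor activity. Quantified by RT-PCR/capillary electrophoresis fluorescence, DMSO-referenced.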
# [18] = biological target: Bile acid receptor (Homo sapiens) (UniProt Q96RI1); test: ATG_FXR_TRANS: Attagene TRANS-FACTORIAL HepG2 Assay for Farnesoid X Receptor (FXR) (AID 2282979; active = hit-call score of the fitted dose curve at least 0.9, where 1 is the maximum;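 also: hits raise reporter mRNA above DMSO so AC50 marks FXR activation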); conditions: HepG2 Attagene TRANS FXR-GAL4 reporter transcription
# Sequence of Bile acid receptor (Homo sapiens) (Q96RI1 whole entry, looked up, the tested form may be a part): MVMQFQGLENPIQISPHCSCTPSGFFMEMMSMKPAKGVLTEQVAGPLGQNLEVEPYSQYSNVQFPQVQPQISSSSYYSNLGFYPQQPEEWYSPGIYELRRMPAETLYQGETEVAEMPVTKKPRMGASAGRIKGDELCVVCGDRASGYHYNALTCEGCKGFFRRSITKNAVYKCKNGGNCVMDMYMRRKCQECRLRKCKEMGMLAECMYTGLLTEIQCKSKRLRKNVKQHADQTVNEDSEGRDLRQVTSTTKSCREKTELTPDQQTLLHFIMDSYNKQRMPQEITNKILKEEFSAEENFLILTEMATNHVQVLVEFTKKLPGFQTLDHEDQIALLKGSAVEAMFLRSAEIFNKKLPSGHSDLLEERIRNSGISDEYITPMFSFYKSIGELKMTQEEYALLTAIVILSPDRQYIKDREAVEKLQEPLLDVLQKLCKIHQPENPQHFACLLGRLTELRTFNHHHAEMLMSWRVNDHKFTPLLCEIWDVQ
# Outline: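 After 24 h chemical treatment of transfected HepG2 cells, GAL4-UAS reporter transcripts driven by an exogenous FXR-GAL4 fusion were measured by RT-PCR and capillary electrophoresis. Increases over DMSO were fitted.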
structure (smiles),measurement,setting,value
C[C@]12CC[C@@H]3c4ccc(O)cc4CC[C@H]3[C@@H]1CC[C@H]2O,outcome,[1],inactive
same,outcome,[2],inactive
same,AC50,[3],19.8 µM (active)
same,outcome,[3],inactive
same,outcome,[4],inactive
same,outcome,[5],inactive
same,outcome,[6],inactive
same,outcome,[7],inactive
same,outcome,[8],inactive
same,outcome,[9],inactive
same,outcome,[10],inactive
same,outcome,[11],inactive
same,outcome,[12],inactive
same,outcome,[13],inactive
same,outcome,[14],inactive
same,outcome,[15],inactive
same,outcome,[16],inactive
CCCCCCCC[Si](OCC)(OCC)OCC,AC50,[1],148 µM (active)
same,outcome,[1],inactive
same,outcome,[2],inactive
same,AC50,[3],169 µM (active)
same,outcome,[3],inactive
same,outcome,[5],inactive
same,outcome,[6],inactive
same,outcome,[9],inactive
same,outcome,[10],inactive
same,outcome,[11],inactive
same,outcome,[13],inactive
same,outcome,[14],inactive
same,outcome,[15],inactive
same,outcome,[16],inactive
same,AC50,[17],147 µM (active)
same,outcome,[17],inactive
CN1C(=O)N(c2ccccc2Br)Cc2cnc(Nc3ccc4c(c3)OCC(CO)O4)nc21 (stereo not drawn),AC50,[1],12.4 µM (active)
same,outcome,[2],inactive
same,AC50,[3],4.14 µM (active)
same,outcome,[4],inactive
same,AC50,[5],9.79 µM (active)
same,outcome,[6],inactive
same,outcome,[7],inactive
same,outcome,[9],inactive
same,outcome,[18],inactive
same,outcome,[14],inactive
same,outcome,[15],inactive
same,outcome,[16],inactive
CCCCOC(=O)CC(CC(=O)OCCCC)(OC(C)=O)C(=O)OCCCC,outcome,[1],inactive
same,outcome,[2],inactive
same,AC50,[3],8 µM (active) and 4.3 µM (active)
same,outcome,[5],inactive
same,outcome,[6],inactive
same,outcome,[9],inactive
same,outcome,[18],inactive
same,outcome,[12],inactive
same,outcome,[13],inactive
same,outcome,[14],inactive
same,outcome,[15],inactive
same,outcome,[16],inactive
same,outcome,[17],inactive
